# High-throughput results: PubChem BioAssay, National Center for Advancing Translational Sciences (NCATS)
# Shown are actives, neighbours in structure and some others; about 1.5% of the full set was active somewhere.
# BRCA1 expr act = activators of BRCA1 expression; AID 624202; Potency, µM (series often up to 46.1 µM), hits mostly activators; 1.1% of 380,000 active; MCF7-BRCA1-FFLuc reporter, luminescence, 48 h; response scale: scaled: vehicle 0%, 10 µM genistein 100%; note: nearly all actives have a fitted effect of over 80% in size
#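 48 h compound treatment of MCF7-BRCA1-FFLuc cells (phenol-red free MEM, 37 °C), then 15 min with luciferase substrate and luminescence imaging.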
# Akt phos inh = inhibitors of Akt phosphorylation; 0.32% of 360,000 active; AID 651550; Neuro2A IGF-stimulated pAkt S473 HTRF, 20 min; stronger effect = lower value; activity change, % for hits at 50 µM; in the data active = activity change below about -80%; inconclusive = mostly about -51% to -80%
#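 Neuro2A cells (4,500/well, DMEM with 0.5% FBS) were treated with compound at a single 50 µM final concentration, stimulated with 6 nM IGF for 20 min at 37 °C, and lysed. Phospho-Akt Ser473 was read by HTRF as 665/615 ratio ×10^4.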
# PINK1 expr mod = PINK1 expression modulation. PINK1 immunofluorescence, high-content cytometry, 24 h. Potency, µM (titrated, usually from 76.6 µM), usual class: activators. 0.2% of 410,000 active. AID 624263; active = well fitted activation curve with a large enough effect; inconclusive = small, poorly fitted or top-dose-only effect; cell line not stated here; note: nearly all actives have a fitted effect of over 65% in size
#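 Fluorescence from anti-PINK1 antibody, together with nuclear and cell stains, was scanned on a laser-scanning cytometer. Before staining, stable-line cells were incubated 24 hours with compounds at 5 concentrations; primary antibody 12 h at 10 degrees C.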
# TCR act = activates T cell receptor signaling | AID 504894 | Potency, µM (titrated, usually from 9.22 µM), actives largely listed as activators | primary human leukocytes, anti-CD3, IL-2 HTRF, 48 h | 330,000 tested, under 10 active
#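 Primary human leukocytes receive a-CD3 beads and test compound and are incubated 48 hr. Secreted IL-2 is then assayed by HTRF, measuring 665nm acceptor emission after 320nm excitation of the europium donor.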
# Hits are given with their value; – = inactive; ? = inconclusive; · = not tested or not shown; [ ] = remark or other dose. Unless noted, calls come from the whole dose curve; as a rule, active = well fitted curve in the direction sought with a large enough effect; inconclusive = small, poorly fitted or top-dose-only effect, or another doubt; inactive = no such curve, though single readings can be large; an effect the other way counts as inactive or inconclusive.
SMILES,BRCA1 expr act,Akt phos inh,PINK1 expr mod,TCR act
Fc1ccccc1NC(=S)NNc1ncc(C(F)(F)F)cc1Cl,–,–,16µM,–
COC(=O)C1CCN(Cc2ccc3c(c2)CN(C(=O)C2CCCN(c4ccccn4)C2)CCO3)CC1 (centres undefined),·,·,–,·
COc1ccc(CCNC(=O)CN2C(=O)C3(OCCCO3)c3ccccc32)cc1OC,–,-90%,–,–
CCOC(=O)c1c(NC(=O)c2ccn(CC)n2)sc2c1CCCC2,–,–,10µM,·
COCCn1c(=O)c(-c2ccc(Cl)cc2)nc2cnc(Nc3ccccc3)nc21,·,·,–,·
CCCCCCCn1c2c(c(=N)c3c1CCC3)CCCC2,–,–,11µM,–
O=C1CCC(C(=O)Nc2cccc(C(F)(F)F)c2)N1 (centres undefined),–,–,–,–
Cc1nn(C)cc1CNc1nc(C)c(-c2ccn(CC3COc4ccccc4O3)n2)s1 (centres undefined),·,·,–,·
O=C(Nc1ccccc1F)c1ccc2nc(N3C(=O)CCC3=O)sc2c1,–,-120.4%,–,–
CC1(C(=O)O)CC(C)(C(=O)O)CC(C)(C(=O)O)C1 (centres undefined),–,-119.1%,–,–
Cc1cc(N2CCCCCC2)nc2ccc(F)cc12,–,-92%,–,–
O=C(COC(=O)c1ccccc1NC(=O)c1ccco1)Nc1ccc2c(c1)OCO2,–,-102%,–,–
COC(=O)C1=C(O)C2(C(=O)O)CC(C(=O)OC)=C(O)C(C(=O)O)(C1)C2,–,–,–,–
O=C(Cc1ccccc1)Nc1ccc2c(c1)CCC2,?,–,–,–
O=C(Nc1ccc(Nc2ccccc2)cc1)c1ccc(Cl)cc1,–,–,–,–
COc1ccccc1OCC(=O)Nc1cccc(-c2nnc(-c3ccco3)o2)c1,5µM,–,–,–
COc1ccccc1OCCn1c(=O)sc2ccccc21,–,–,–,–
CCCOc1ccc(-c2csc(N)n2)cc1[N+](=O)[O-],7.9µM,–,–,–
O=C(NC(NC(=S)Nc1cccc(Cl)c1)C(Cl)(Cl)Cl)OCc1ccccc1 (centres undefined),–,–,7.94µM,–
COCCCC1CCN(C(=O)c2cc(COc3cc(C)ccc3C)on2)CC1,3.2µM,–,–,–
COc1ccc(-n2c(CCNC(=O)c3ccccc3C(F)(F)F)nnc2SC)cc1,·,·,–,·
Nc1nc2ccccc2n1/N=C/c1ccc2c(c1)OCO2,5.6µM,–,–,–
CCCCCCC1NC(C(=O)O)CS1 (centres undefined),–,-113.4%,–,–
O=C1c2ccccc2C(=O)C1c1ccccn1,2.51µM,–,–,–
CC[n+]1ccc(/C=C/c2c[nH]c3ccccc23)cc1,–,–,25µM,–
SMILES,BRCA1 expr act,Akt phos inh,PINK1 expr mod,TCR act
O=C(Nc1ccc(Nc2ccccc2)cc1)c1ccccc1,3.5µM,–,–,–
COc1ccc2nc(NC(=O)CSC3=NCCS3)sc2c1,–,–,–,–
CCOc1ccc(NC(=O)C2CC3CCC2C3)cc1 (centres undefined),?,–,–,–
Cc1nn(Cc2ccc(F)cc2)c(C)c1NC(=O)c1cnn2c1NC(c1ccccc1)CC2C(F)(F)F (centres undefined),–,–,–,–
C(=Nc1cnc2ccccc2c1)c1cccnc1,–,·,–,·
CCC(=O)Nc1ccc(S(=O)(=O)NCc2cccn2Cc2cccc(C)c2)cc1,–,·,–,·
CCOC(=O)N1CCN(Cc2ccc3c(c2)CN(C(=O)c2cc(-c4ccccc4)on2)CCO3)CC1,·,·,–,·
Cn1c(NC(=O)c2ccc(Br)o2)cc(=O)n(C)c1=O,–,-116%,–,–
O=C(Nc1cccc(-c2ccc(N3CCOCC3)nn2)c1)c1ccc(Cl)cc1,–,–,?,–
O=C(CNCc1ccccc1Cl)Nc1ccc2c(c1)OCCO2,10µM,–,–,–
CCN(CC)CCCNC(=O)c1ccc2c(=O)n(CCc3ccccc3)c(=O)[nH]c2c1,–,·,–,·
COc1ccccc1C1CN(Cc2cn(C)nc2C)Cc2ccccc2O1 (centres undefined),·,·,–,·
COc1ccc2nc(NC(=O)CCNC(=O)c3ccccc3Cl)sc2c1,–,–,–,–
Cc1ccc(-n2c(=O)c3c(cnn3C)n(CC(=O)Nc3cccc(C)c3)c2=O)cc1,·,·,–,·
C/C(=N\NC(=S)NCc1ccccc1)c1ccccc1,?,–,–,–
Cc1ncc2c(c1CNC(=O)c1ccc3c(c1)OCO3)CCN(C(=O)c1ccoc1)C2,·,·,–,·
CO[C@H]1[C@H](NC(=O)c2ccsc2)c2ccccc2C12CCN(Cc1cc(Cl)ccc1O)CC2,·,·,–,·
CC(C)c1c(C(=O)N(C)Cc2cccc3ncccc23)cnn1-c1nccc(-c2ccco2)n1,·,·,–,·
COc1ccc2oc(C(=O)c3ccccc3)c(N)c2c1,–,–,–,·
CC(=O)NC(Cc1c[nH]c2ccccc12)C(=O)OCC(=O)Nc1ccc2c(c1)OCO2 (centres undefined),–,–,–,–
CCOC(=O)C1=NN(c2ccc(Cl)cc2)C(=O)C1,4µM,–,–,–
Cc1ccc(F)cc1S(=O)(=O)NCc1nc(N2CCCC2)c2cccc(C)c2n1,·,·,–,·
Cc1ccc(C(C)C)c(Oc2nnnn2-c2ccccc2)c1,–,–,–,–
O=c1c2cccnc2[nH]c(=S)n1CCCN1CCN(c2ccc(F)cc2)CC1,–,-111%,–,–
N=c1oc2c3c4c(cc2cc1C(=O)Nc1ccccc1)CCCN4CCC3,–,–,11µM,–
SMILES,BRCA1 expr act,Akt phos inh,PINK1 expr mod,TCR act
CC1CCC(NC(=O)CCNC(=O)c2ccc(Br)cc2)CC1 (centres undefined),4.47µM,–,–,–
Cc1ccc(-c2cc3ncc(C#N)c(N)n3n2)cc1,8.9µM,–,–,–
COc1ccc(-c2nc(SCc3ccccc3)n(C(=O)c3ccco3)n2)cc1,?,–,–,–
COc1ccc(OC(=O)c2cnn(-c3ccccc3)c2C)cc1,10µM,–,–,–
Cc1nc2cc(Nc3nnc(-c4ccccc4)c4ccccc34)ccc2n1C,4.47µM,–,–,–
Cc1cc(-c2ccc(F)cc2)nc2cc(C(N)=O)nn12,–,–,–,–
COc1ccc(NC(=O)c2ccc3nccnc3c2)cc1,2.8µM,–,–,–
C/C(=C\C(=O)c1ccccc1)Nc1ccc(O)cc1,5µM,–,–,–
CCOc1ccc(NC(=O)CN(c2ccc(OC)cc2)S(C)(=O)=O)cc1,11.2µM,–,–,–
COCc1c(C(=O)N2CCN(C3CCCC3)CC2)cnn1-c1nccc(-c2cccs2)n1,·,·,–,·
Nc1nc(=S)[nH]c2n[nH]nc12,–,·,–,·
COC(=O)CCC(NC(=O)c1cc(C)oc1C)C(=O)OC (centres undefined),–,-104.7%,–,–
CN(C)S(=O)(=O)c1ccc(C(=O)Nc2ccccn2)cc1,14.1µM,–,–,–
Cc1ccccc1-c1noc(C23CC4CC(CC(C4)C2)C3)n1,–[1.84 µM],·,·,–
Nc1ccc(C2CCCc3nonc32)c2nonc12 (centres undefined),–,-113%,–,–
